Most compounds without a hit are left out; they make up all but 2.4% or so of the library.
SENP8 block-1 = inhibitors of human SENP8 protease; 1.2% of 330,000 active; Q96LD8; inhibition, % at 10 µM; purified SENP8, Z-RLRGG-aminoluciferin cleavage, luminescence; in the data active means inhibition above about 50%
Target sequence (Q96LD8 whole entry, looked up): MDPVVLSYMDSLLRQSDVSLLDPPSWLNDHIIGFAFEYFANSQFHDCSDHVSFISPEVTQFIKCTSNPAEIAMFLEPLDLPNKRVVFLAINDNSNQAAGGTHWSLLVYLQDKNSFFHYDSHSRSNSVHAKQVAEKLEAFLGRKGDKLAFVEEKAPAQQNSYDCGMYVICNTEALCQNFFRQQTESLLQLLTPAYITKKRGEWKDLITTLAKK
Platelet DG rel = platelet dense granule release activity. human platelet-rich plasma, SFLLRN dense granule ATP release, luminescence. inhibition, %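 (compounds screened at 7.5 µM in platelet-rich plasma)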. 0.22% of 300,000 active;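 active means mean replicate score, as percent of positive control, at or above 50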
SENP8 block-2 = SENP8 (human) protease inhibition. AID 602440. Q96LD8. 0.64% of 360,000 active. recombinant SENP8, Nedd8 substrate fluorescence. inhibition, % at 20 µM; in the data active means inhibition mostly above about 40%, no sharp cut-off; inactive means mostly below about 27%
SENP7 inh = inhibitors of human SENP7 protease; recombinant SENP7, Z-RLRGG-aminoluciferin luminescence, 40 min; 1.5% of 330,000 active; Q9BQF6; inhibition, % at 5 µM;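 active means inhibition above about 50% at the single test dose, limit read from the data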;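 further: plate controls were DMSO with enzyme for no effect and no enzyme buffer wells for full effect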
SENP6 inh = inhibitors of human SENP6 protease | inhibition, % at 10 µM | Q9GZR1 | Recombinant SENP6 catalytic domain, aminoluciferin luminescence | 1.8% of 330,000 active;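 active means inhibition above about 50% at the single tested dose, limit read from the data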;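 further: plate controls were DMSO wells with enzyme for no effect and DMSO wells lacking enzyme for full effect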
SENP8 conf = SENP8 (human) inhibition, single concentration confirmation | shares compounds with SENP8 block-2 | purified SENP8, Nedd8-AMC/pro-Nedd8 cleavage fluorescence, 30 min | inhibition, % at 25 µM | 15% of 1,400 active; in the data active means inhibition mostly above about 39%, no sharp cut-off; inactive means mostly below about 34%
* = called active by the depositor; nt = not tested or not shown.

SMILES	SENP8 block-1	Platelet DG rel	SENP8 block-2	SENP7 inh	SENP6 inh	SENP8 conf
O=C(O)c1ccc(Cl)c(S(=O)(=O)NCc2ccco2)c1	-13	4	43*	4	-10	-8
COC/C=C/C1=CC2=CC(=O)C(C)(OC(=O)c3cnc4ccccc4n3)C(=O)C2=CN1CCCOC(C)C (centres undefined)	-11	5	44*	-9	9	34
COc1cc(OC)cc(C(=O)/C=C2\Sc3ccccc3N2C)c1	-14	2	-73	3	18	nt
O=C(Nc1ccc(N2CCN(C(=O)c3ccc(Cl)cc3)CC2)cc1)c1ccc([N+](=O)[O-])o1	nt	-9	33*	nt	nt	26
CS(=O)(=O)Nc1ccc(N2CCN(c3ccc(C(F)(F)F)cn3)CC2)nc1	-10	5	-209	0	-1	nt
Fc1ccc(Nc2nc3ccccc3s2)cc1	20	1	7	44	34	nt
CN(C)C=Nc1nonc1N	-7	-9	45*	-7	-19	2
CCOc1ccc(C(c2c(C)[nH][nH]c2=O)c2c(C)[nH][nH]c2=O)cc1OC	-2	3	54*	10	-3	35
CNc1ccc([N+](=O)[O-])cc1-c1nc2ccccc2[nH]c1=O	7	-2	42*	-10	0	15
CN(C)c1ccc(C=C2SC(=S)NC2=O)cc1	nt	nt	39	nt	nt	nt
